Measured values: PubChem BioAssay (EPA / NIEHS)
Records with an inconclusive call do not appear. Calls of active or inactive are those of the source. How the source made its calls, unless noted: active means hit-call score of the fitted dose curve at least 0.9, where 1 is the maximum; inconclusive means response in the unintended direction; inactive means score below 0.9.

What was measured:
[1] = target: Nucleoli Translocation, AR (gene 367) (UniProt P10275); assay: UPITT_HCI_U2OS_AR_TIF2_Nucleoli_Antagonist: University of Pittsburgh U2OS Androgen Receptor-Transcriptional Intermediary Factor 2 (AR-TIF2) Antagonism High Content Imaging Assay for Nucleoli Translocation (AID 2283997)
Method in brief: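 An antagonist-mode imaging screen: engineered U2OS (AR-RFP, TIF2-GFP) exposed to 20 uM compound, 0.2% DMSO. Activity reflects nucleolar red fluorescence change relative to DHT baseline.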

[2] = target: Ratio of Nucleoli Translocation and Cytoplasm, AR (gene 367) (UniProt P10275); assay: UPITT_HCI_U2OS_AR_TIF2_Nucleoli_Cytoplasm_Ratio_Antagonist: University of Pittsburgh U2OS Androgen Receptor-Transcriptional Intermediary Factor 2 (AR-TIF2) Antagonism High Content Imaging Assay for Ratio of Nucleoli Translocation and Cytoplasm (AID 2283999);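 further: antagonists lower the DHT-driven ratio of nucleolar to cytoplasmic red signal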
Method in brief: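 Compounds were added to U2OS cells carrying red-fluorescent AR and green-fluorescent TIF2, first at 20 uM, with hits confirmed in triplicate and titrated from 0.195 to 50 uM. Nucleolar versus cytoplasmic AR-RFP fluorescence was then quantified by imaging, with analysis relative to DHT.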

[3] = target: Ratio of Nucleoli Translocation and Cytoplasm, AR (gene 367) (UniProt P10275); assay: UPITT_HCI_U2OS_AR_TIF2_Nucleoli_Cytoplasm_Ratio_Agonist: University of Pittsburgh U2OS Androgen Receptor-Transcriptional Intermediary Factor 2 (AR-TIF2) Agonism High Content Imaging Assay for Ratio of Nucleoli Translocation and Cytoplasm (AID 2284000);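 further: hits raise the red nucleolar to cytoplasm ratio above vehicle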
Method in brief: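 Primary screen at 20 uM final (0.2% DMSO), then triplicate confirmation and dose-response from 0.195 to 50 uM final (0.5% DMSO). Cells: U2OS with AR-RFP and TIF2-GFP. Endpoint is the nucleoli/cytoplasm red-fluorescence ratio, gain-of-signal vs DMSO.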

[4] = target: Nucleoli Translocation, AR (gene 367) (UniProt P10275); assay: UPITT_HCI_U2OS_AR_TIF2_Nucleoli_Agonist: University of Pittsburgh U2OS Androgen Receptor-Transcriptional Intermediary Factor 2 (AR-TIF2) Agonism High Content Imaging Assay for Nucleoli Translocation (AID 2283998)
Method in brief: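 Nucleolar translocation of AR-RFP, with TIF2-GFP coexpressed in human osteosarcoma U2OS, imaged by high-content fluorescence. Compounds tested singly at 20 uM final, confirmed in triplicate, then titrated 0.195–50 uM final; gain-of-signal relative to DMSO.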

[5] = CCTE_Simmons_MITO_basal_resp_rate: CCTE's HepG2 Seahorse XF Respirometric Screening Assay at Basal Respiratory State, Simmons Lab (AID 2284001; active means hit-call score of the fitted dose curve at least 0.9, where 1 is the maximum; inactive means score below 0.9); settings: actives raise or lower the signal
Method in brief: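 Readout is oxygen consumption rate after test compound injection, measured by Seahorse XF in HepG2 cells. Seven concentrations from 125 nM up to 100 uM final are tested, and activity in either direction is fitted against DMSO.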

[6] = CCTE_Simmons_MITO_max_resp_rate: CCTE's HepG2 Seahorse XF Respirometric Screening Assay at Maximal Respiratory State [uncoupled], Simmons Lab (AID 2284002; active means hit-call score of the fitted dose curve at least 0.9, where 1 is the maximum; inactive means score below 0.9); settings: actives raise or lower the signal
Method in brief: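 Maximal (FCCP-uncoupled) respiration rate in HepG2, from Seahorse kinetic OCR over 72 min at 6 min cycles. Compounds at 125 nM–100 uM final, 7 points, three biological replicates; both directions fit relative to DMSO.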

[7] = CCTE_Simmons_MITO_inhib_resp_rate: CCTE's HepG2 Seahorse XF Respirometric Screening Assay at Inhibited Respiratory State [full ETC block], Simmons Lab (AID 2284006; active means hit-call score of the fitted dose curve at least 0.9, where 1 is the maximum; inactive means score below 0.9); settings: actives raise or lower the signal
Method in brief: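 Seahorse respirometry, HepG2, 72 min total, 6-min mix/measure cycles. Cpd 125 nM–100 uM final ×7, n=3 biological. Sequential FCCP, rotenone/antimycin A; inhibited-respiration OCR, bidirectional fit vs DMSO.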

[8] = CCTE_Simmons_MITO_viability: CellTiter-Glo Viability Assessment for CCTE's HepG2 Seahorse XF Respirometric Screening Assay [post-hoc], Simmons Lab (AID 2284007)
Method in brief: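 Cytotoxicity readout: ATP quantitation via luciferase in HepG2 cells treated 90 min with seven titrated concentrations (125 nM to 100 uM, final). Curves fitted relative to DMSO negative control, three biological replicates per concentration.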

DIO1 (gene 1733) = assay: CCTE_GLTED_hDIO1: CCTE's human Deiodinase 1 (DIO1) Inhibition Assay, Great Lakes Toxicology and Ecology Division (GLTED) Lab (AID 2283987);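 further: isolated human DIO1 enzyme in a cell-free setup rather than cells; enzyme activity read as free iodide liberated from substrate via Sandell-Kolthoff colorimetry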
Method in brief: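 Inhibition read as reduced iodide release: after 3 h of human DIO1 with chemical, free iodide is quantified colorimetrically (Sandell-Kolthoff cerium/arsenic reaction). Triplicate plates, DMSO baseline.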

Nucleoli Translocation, AR (gene 367), sequence (P10275 whole entry, looked up): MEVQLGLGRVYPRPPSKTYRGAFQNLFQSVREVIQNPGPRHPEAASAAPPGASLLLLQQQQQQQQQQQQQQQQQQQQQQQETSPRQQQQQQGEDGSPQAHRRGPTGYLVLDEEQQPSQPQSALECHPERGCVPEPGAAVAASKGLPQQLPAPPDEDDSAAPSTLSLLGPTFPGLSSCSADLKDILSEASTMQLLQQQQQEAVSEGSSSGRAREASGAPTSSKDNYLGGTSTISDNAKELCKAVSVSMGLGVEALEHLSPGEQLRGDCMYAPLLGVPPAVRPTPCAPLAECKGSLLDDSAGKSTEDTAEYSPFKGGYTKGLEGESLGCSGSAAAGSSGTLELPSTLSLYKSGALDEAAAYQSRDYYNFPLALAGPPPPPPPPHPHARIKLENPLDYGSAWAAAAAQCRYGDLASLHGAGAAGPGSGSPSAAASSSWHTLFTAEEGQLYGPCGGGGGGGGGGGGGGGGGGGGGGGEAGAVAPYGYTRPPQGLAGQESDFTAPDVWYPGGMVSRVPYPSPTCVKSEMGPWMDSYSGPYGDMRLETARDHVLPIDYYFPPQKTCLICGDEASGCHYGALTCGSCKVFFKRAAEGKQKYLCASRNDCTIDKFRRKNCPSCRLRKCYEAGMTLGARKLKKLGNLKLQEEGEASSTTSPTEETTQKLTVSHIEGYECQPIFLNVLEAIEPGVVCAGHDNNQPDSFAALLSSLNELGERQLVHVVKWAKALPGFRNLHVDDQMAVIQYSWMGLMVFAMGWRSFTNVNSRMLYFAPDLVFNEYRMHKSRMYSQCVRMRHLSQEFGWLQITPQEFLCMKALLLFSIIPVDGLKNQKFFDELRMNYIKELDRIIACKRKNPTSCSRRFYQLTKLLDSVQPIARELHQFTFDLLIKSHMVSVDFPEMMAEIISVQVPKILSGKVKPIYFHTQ
Ratio of Nucleoli Translocation and Cytoplasm, AR (gene 367), sequence (P10275 whole entry, looked up): as above

SMILES: CN(C)c1ccc(N=NS(=O)(=O)O)cc1
- outcome [1]: inactive
- outcome [2]: inactive
- outcome [3]: inactive

SMILES: Cc1ccc(N)cc1O
- AC50 [1]: 37 µM (active)
- outcome [4]: inactive
- outcome [2]: inactive
- outcome [3]: inactive
- AC50 [5]: 50 µM (active)
- AC50 [6]: 60.5 µM (active)
- AC50 [7]: 39.1 µM (active)
- outcome [8]: inactive

SMILES: O=C(CCCCCCCCc1cccnc1)N1CCC(C=C(c2ccccc2)c2ccccc2)CC1
- outcome [1]: inactive
- outcome [2]: inactive
- outcome [5]: inactive
- outcome [6]: inactive
- outcome [7]: inactive

SMILES: Nc1nc2ncc(CNc3ccc(C(=O)N[C@@H](CCC(=O)O)C(=O)O)cc3)nc2c(=O)[nH]1
- outcome [1]: inactive
- outcome [3]: inactive

SMILES: CC(C)=CCCC(C)=CC=O
- outcome [5]: inactive
- outcome [6]: inactive
- outcome [7]: inactive

SMILES: Cc1ccc(O)cc1
- outcome [4]: inactive
- outcome [3]: inactive

SMILES: CNS(=O)(=O)c1cc(C(=O)N2CCC(CCN3C4CCC3CC(n3c(C)nc5ccccc53)C4)(c3cccc(F)c3)CC2)c(Cl)cc1F (stereo unspecified)
- outcome [1]: inactive
- outcome [2]: inactive

SMILES: O=C(O)c1cc(N=Nc2ccc(S(=O)(=O)Nc3ccccn3)cc2)ccc1O
- AC50 (DIO1 (gene 1733)): 27.3 µM (active)
